Measurements as given in PubChem BioAssay (NCI).
About 83,000 compounds went through this panel and 20% of them were active in at least one assay; those are over-represented in the sample as a whole.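 Cell lines were cultured in 96-well plates, exposed to a single compound concentration, and assessed for percent growth 48 hours later.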 A number with no mark means an inactive call. Activity calls are given as the source filed them. How the source made its calls: active means growth percent below 10; inactive means the rest.

Key:
Test in all cases: NCI-60 one-dose screen, 48 h (100 = growth as untreated, 0 = no growth, -100 = all killed)
Settings in all cases: 10 µM unless noted
NCI-H23 lung = system: NCI-H23 lung
NCI-H226 lung = system: NCI-H226 lung
NCI-H322M lung = system: NCI-H322M lung
HOP-62 NSCLC = system: HOP-62 NSCLC
NCI-H460 lung = system: NCI-H460 lung
HOP-92 NSCLC = system: HOP-92 NSCLC
NCI-H522 lung = system: NCI-H522 lung
A549/ATCC NSCLC = system: A549/ATCC NSCLC
786-0 renal = system: 786-0 renal
COLO 205 colon = system: COLO 205 colon
DU-145 prostate = system: DU-145 prostate
K-562 leukemia = system: K-562 leukemia
MALME-3M melanoma = system: MALME-3M melanoma
MDA-MB-231 breast = system: MDA-MB-231 breast
RXF 393 renal = system: RXF 393 renal
SF-268 CNS = system: SF-268 CNS
SF-295 CNS = system: SF-295 CNS
SF-539 CNS = system: SF-539 CNS
UACC-257 melanoma = system: UACC-257 melanoma
M14 melanoma = system: M14 melanoma

Structure (SMILES) | growth (NCI-H23 lung) | growth (NCI-H226 lung) | growth (NCI-H322M lung) | growth (HOP-62 NSCLC) | growth (NCI-H460 lung) | growth (HOP-92 NSCLC) | growth (NCI-H522 lung) | growth (A549/ATCC NSCLC) | growth (786-0 renal) | growth (COLO 205 colon) | growth (DU-145 prostate) | growth (K-562 leukemia) | growth (MALME-3M melanoma) | growth (MDA-MB-231 breast) | growth (RXF 393 renal) | growth (SF-268 CNS) | growth (SF-295 CNS) | growth (SF-539 CNS) | growth (UACC-257 melanoma) | growth (M14 melanoma)
Cc1cc2nc3c4ccccc4n(CCNCCN(C)C)c3nc2cc1C | 31.2% | 53.3% | 36.3% | 45.3% | 5.46% (active) | 10.5% | 17.7% | 20.4% | 20.4% | -71.5% (active) | 17.2% | 0.435% (active) | -96.6% (active) | 1.93% (active) | -34.7% (active) | 42.5% | 20.2% | -79.8% (active) | -72.8% (active) | -79.9% (active)
CCCCCCCCOc1cccc(S(=O)(=O)Nc2ccc(C)cc2C(=O)O)c1 | 96.3% | 98.4% | 94.5% | 99.8% | 98.4% | 80.1% | 86.5% | 84.2% | 99.4% | 112% | 102% | 83.8% | 96% | 105% | 107% | 99.2% | 90% | 97.6% | 96.7% | 100%
CC1(c2cc3cc(Cl)ccc3oc2=O)NC(=O)c2c(/C=C/C(=O)OC3CC4CCC3(C)C4(C)C)cccc2N1 (stereo not given) | 63.4% | 67% | 70.5% | 71.5% | 67.2% | 40.8% | 36.8% | 41.7% | 69.9% | 48.8% | 71.2% | 21.6% | 84.6% | 75.1% | 52% | 78.5% | 46.1% | 87.2% | 57.2% | 69.6%
Cn1cc(NC(=O)c2cc(NC(=O)c3ccc(/C=C/c4ccccc4)cc3)cn2C)cc1C(=O)NCCCN1CCOCC1 | 66.7% | 77.4% | 69.9% | 90.9% | -51.6% (active) | -18% (active) | 17.6% | 26.9% | 27.9% | -78.6% (active) | 44.4% | -41.3% (active) | -83.3% (active) | -19.9% (active) | -3.75% (active) | 58.6% | -80.5% (active) | -98.2% (active) | 77.9% | -84% (active)
COc1cc(C2CC(c3cc(OC)c(OC)c(OC)c3)=Nc3c(N)nc(N)nc3N2)ccc1Oc1nc(NCCO)nc(N2CCOCC2)n1 (stereo not given) | 95.8% | 84.2% | 86.2% | 90.4% | 106% | 103% | 87.2% | 99.2% | 97.6% | 110% | 114% | 91.1% | 98.5% | 102% | 105% | 93.8% | 101% | 97.5% | 105% | 102%
COc1ccc(-c2nc(SC(C)C)nc(NCCc3c[nH]c4ccccc34)c2C#N)cc1 | 45.6% | 40.8% | 87.7% | 51.5% | 24.1% | 39% | 35.8% | 47.1% | 30.3% | 45.7% | 54% | 14.5% | 78.8% | 26.6% | -20.3% (active) | 49.8% | 33.6% | 42.7% | 82.5% | 55.7%
O=C(N=Nc1c(O)[nH]c2ccc(Cl)cc12)c1ccc2nc(-c3ccccc3)[nH]c2c1 | 29.9% | 91.1% | 15.8% | 81.3% | 26.3% | 77% | 8.85% (active) | 94.3% | 47.4% | 62% | 10.9% | 29.3% | 8.71% (active) | -33.1% (active) | 59.1% | 21.8% | 63.6% | 34% | 109% | 68.6%
Cc1ccc(C(SCCNCc2cc(N(C)C)ccn2)(c2ccccc2)c2ccccc2)cc1 | -35.8% (active) | -6.05% (active) | 23.1% | -1.31% (active) | -26.6% (active) | -25.4% (active) | -78.8% (active) | -3.31% (active) | -76.6% (active) | -71.6% (active) | -8% (active) | -42.7% (active) | -94.4% (active) | -56.9% (active) | -47.3% (active) | -2.09% (active) | -96.1% (active) | -99.1% (active) | -65.4% (active) | -84.3% (active)
CC1(C)CC[C@]2(C(=O)Nc3ccccc3)CC[C@]3(C)C(=CCC4[C@@]5(C)C[C@@H](O)[C@H](O)[C@@](C)(CO)C5CC[C@]43C)C2C1 (stereo not given in full) | 75.9% | 54.3% | 89.7% | 75.3% | 51.4% | 39.1% | 41.6% | 39.2% | 71.1% | 31.6% | 76.8% | 33.3% | 73.9% | 53.5% | 17.6% | 61.2% | 50.4% | 63% | 65.6% | 56.1%
CCC(C)(C)c1ccc(OCCCCN2CCN(c3ccncc3)CC2)cc1 | 22.1% | 39.8% | 83.9% | 37.4% | 24.9% | 3.82% (active) | 36% | 47.4% | -56.4% (active) | -81.9% (active) | 60.8% | -1.88% (active) | -85% (active) | -30.9% (active) | -7.66% (active) | 66.7% | -35.6% (active) | -36% (active) | 37.5% | -56.6% (active)
Cc1sc(C(NC(=O)OCCn2c([N+](=O)[O-])cnc2C)C(F)(F)Cl)nc1-c1ccc(OC(F)(F)F)cc1 (stereo not given) | -92% (active) | -65.2% (active) | -92.4% (active) | -89.7% (active) | -29.2% (active) | -82% (active) | -86.1% (active) | -81.3% (active) | -91.3% (active) | -74.2% (active) | -70.4% (active) | 0.935% (active) | -75% (active) | -94.8% (active) | -88.6% (active) | -38.6% (active) | -98.8% (active) | -92.4% (active) | -73% (active) | -67.5% (active)
Cc1ccc([C@H]2C(C(=O)c3ccc(Cl)cc3)C3(N[C@@H]2c2ccccc2)C(=O)Nc2ccc(Cl)cc23)cc1 (stereo not given in full) | 52.8% | 61.4% | 67.4% | 65.1% | 39.7% | 16.6% | 43.9% | 33.2% | 39.1% | 44.5% | 71.8% | 22.2% | 87.2% | 50.7% | 27% | 55.8% | 48.2% | 77% | 69.8% | 44.8%
CCCSc1nc(NCCc2c[nH]c3ccccc23)c(C#N)c(-c2ccc(F)cc2)n1 | 80.6% | 32.5% | 82.9% | 40.4% | 14.1% | 52.1% | 61.3% | 58.6% | 62.4% | 44% | 63.7% | 27.7% | 75.4% | 29.2% | 24.8% | 53.8% | 41.2% | 44.7% | 74.6% | 75.5%
CN1C(=O)/C(=C/c2ccc(C(=O)Nc3ncc(Cc4ccc(Cl)cc4Cl)s3)cc2)SC1=S | 42.8% | 51.8% | 47.1% | 59.3% | 46.2% | 64.4% | 19.2% | 42.7% | 53.3% | 27.6% | 30.7% | 24.3% | 23.1% | 43.6% | 30.9% | 47% | 10.8% | 36.9% | 33.1% | 11.6%
